Assay results taken from PubChem BioAssay AID1578 (Sanford-Burnham Center for Chemical Genomics, 2009).
The campaign covered roughly 290,000 compounds. About 3,000 (1%) were called active. Rule as the data show it: active = inhibition mostly above about 36% (no sharp cut-off); inactive = mostly below about 34%. Only a selection was taken, and actives are over-represented in it overall.

Assay: inhibition of NOD1-driven NF-kB reporter – cell-based, luminescence, uHTS, primary screen (AID 1578);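 also: HEK-293T reporter cells stimulated with the NOD1 agonist gamma-tri-DAP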
Conditions: NOD1-driven NF-kB luciferase reporter cells, at 4 µM, hits give high values

| SMILES | inhibition |
| --- | --- |
| CCOC(=O)C1=C(C)N=c2s/c(=C/c3ccccc3)c(=O)n2C1c1ccc(OC)c(OC)c1 (stereo unspecified) | -27.7% (inactive) |
| CCN(CC)S(=O)(=O)c1cc(NC(=O)Cn2cnc3ccccc3c2=O)ccc1C | -1.6% (inactive) |
| Cc1ccc(-c2nc(N)sc2-c2ccccc2)cc1C | -14% (inactive) |
| Cc1ccc(C2=NN(C(=O)CCC(=O)O)C(c3cccs3)C2)cc1 (stereo unspecified) | -4.3% (inactive) |
| Cc1ccc(C(C)C)c(OCC(O)CN2CC(C)OC(C)C2)c1 (stereo unspecified) | 5.4% (inactive) |
| O=c1[nH]c(C2CCN(S(=O)(=O)c3ccc(C(F)(F)F)cc3)CC2)nc2c1nnn2Cc1ccccc1 | -8.3% (inactive) |
| CCOc1ccccc1NC(=S)NC(=O)C1CC1 | 65.9% (active) |
| COC(=O)C1(c2ccccc2)NC(c2cccs2)C2C(=O)N(C)C(=O)C21 (stereo unspecified) | -15.5% (inactive) |
| Cc1cc(C)c2c(N)c(C(=O)c3ccccc3Cl)sc2n1 | 0.3% (inactive) |
| O=[N+]([O-])c1cccc(CN2CCCCCC2)c1 | 82.1% (active) |
| O=c1c(Cc2ccccc2)c(O)ccn1C1CCCCCCC1 | -38.2% (inactive) |
| O=C1NC(=O)C2C1C(c1ccccc1)N1C3C(=O)NC(=O)C3C(c3ccccc3)N21 (stereo unspecified) | 6.2% (inactive) |
| COCCNC(=O)c1cc(Sc2nnc(C)s2)nc2ccccc12 | -10.4% (inactive) |
| Cn1cc2ccc([N+](=O)[O-])cc2n1 | -6.5% (inactive) |
| C=CCSc1nc2sc3c(c2c(=O)[nH]1)CC(C)(CC)OC3 (stereo unspecified) | -17.8% (inactive) |
| O=C(CCl)NCc1cc(-c2ccc(Cl)cc2)no1 | 87.7% (active) |
| Cn1ncnc1SCc1cn2cccnc2n1 | -16.1% (inactive) |
| CCN(CC)CCNC(CC(=O)Nc1ccc(Cl)cc1Cl)C(=O)O (stereo unspecified) | -7% (inactive) |
| COc1ccc(/C=N/Nc2ccccc2C(=O)O)cc1Cn1cc([N+](=O)[O-])cn1 | -11.8% (inactive) |
| COc1ccc(C(=O)Nn2c(SCC(=O)NC3CCCC3)nc3ccccc3c2=O)cc1 | 12.9% (inactive) |
| Oc1[nH]c2ccc(Br)cc2c1N=NC(=S)N1CCOCC1 | 99% (active) |
| O=C(CSc1n[nH]c(-c2ccccc2)n1)Nc1ccc(F)cc1F | -6.2% (inactive) |
| O=S(=O)(c1ccccc1)N1CCC2(CC1)OCCO2 | -41.5% (inactive) |
| C/C=C/Cn1c(SCc2ccccc2)nc2c1c(=O)[nH]c(=O)n2C | 35% (inactive) |

| SMILES | inhibition |
| --- | --- |
| COc1ccc(C(=O)NCCCc2nc3ccccc3n2Cc2ccccc2C)cc1OC | -9.4% (inactive) |
| O=[N+]([O-])c1ccc(S(=O)(=O)N/N=C/c2ccco2)cc1 | -34.8% (inactive) |
| COc1ccc(Cl)cc1NC(=O)CN1C(=O)NC2(CCCC2)C1=O | -8.5% (inactive) |
| COC(=O)Nc1ccc(N2CCOCC2)c(S(=O)(=O)N2CCOCC2)c1 | -18% (inactive) |
| CC(=O)Nc1ccc(Oc2cnccn2)cc1 | -8.8% (inactive) |
| CC(C)(C)Nc1c([N+](=O)[O-])c(=O)sc2ccccc12 | -30.9% (inactive) |
| C#CCNC(=O)C1=C[C@@H](c2cn(C(C)=O)c3ccccc23)C[C@@H](OCc2ccc(CO)cc2)O1 | -23.5% (inactive) |
| Cc1nnc(NC(=O)C2CCCN(S(=O)(=O)Cc3ccccc3)C2)s1 (stereo unspecified) | -8.7% (inactive) |
| COc1ccc(S(=O)Cc2ccc(C(=O)NCc3cccc(OC)c3)o2)cc1 (stereo unspecified) | -16.8% (inactive) |
| Cc1cc(S(=O)(=O)NCCc2ccccc2)c(C)s1 | 15.9% (inactive) |
| COc1ccc(CNS(=O)(=O)c2ccccc2Br)cc1 | 3.1% (inactive) |
| CCCCCCS(=O)Cc1ccccc1 (stereo unspecified) | -9.9% (inactive) |
| COc1ccc(N2CC(C(=O)Nc3ccccc3C(=O)NC3CC3)CC2=O)cc1 (stereo unspecified) | -5.8% (inactive) |
| C=C1CCC[C@]2(C)C[C@H]3OC(=O)C(CNCC(OC)OC)[C@H]3CC12 (stereo partly specified) | -18% (inactive) |
| Cc1ccc2cccc(N)c2n1 | -43.8% (inactive) |
| COc1c(Cl)cc(Cl)cc1C(=O)Nc1ccc(NC(C)=O)cc1 | -17.9% (inactive) |
| O=C(/C=C/c1ccc2c(c1)OCO2)c1ccccn1 | -6.5% (inactive) |
| COc1ccc(COc2cc(-c3cccc(OC)c3)nc3ccc(NC(=O)c4ccccc4)cc23)cc1 | 48.6% (inactive) |
| O=c1cc(O)n(-c2ccccc2F)c(=S)[nH]1 | 0% (inactive) |
| CCOc1ccc(NC(=O)CS(=O)CC(=O)N(CC(=O)NC(C)(C)C)C2CCCC2)cc1 (stereo unspecified) | -23.1% (inactive) |
| O=C(Cc1c[nH]c2ccccc12)Nc1ccc(N2CCOCC2)cc1 | -30.3% (inactive) |
| Cc1csc(=S)n1-c1ccccc1 | 5.1% (inactive) |
| Cc1ccccc1-n1nc2c(c1NC(=O)C(C)C)CS(=O)(=O)C2 | -6.5% (inactive) |
| CCOC(=O)c1cccc(N2C(=O)C3C4C=CC(CC4)C3C2=O)c1 (stereo unspecified) | 7.8% (inactive) |

| SMILES | inhibition |
| --- | --- |
| c1csc(CNc2nc3ccccc3n2CCN2CCOCC2)c1 | 1.1% (inactive) |
| CC1CC(C)CN(S(=O)(=O)c2ccc(Oc3ccc([N+](=O)[O-])cc3)cc2)C1 (stereo unspecified) | 36.9% (inactive) |
| O=C(Nc1nc2c(F)cccc2s1)c1ccc([N+](=O)[O-])o1 | 7.3% (inactive) |
| Cc1cc(=O)n(C)c2ccc(S(=O)(=O)N3CCOCC3)cc12 | -9% (inactive) |
| O=C(NC(=S)Nc1ncccn1)c1ccc(Cl)cc1Cl | -41.6% (inactive) |
| COc1ccc(-c2nc(CN3CCN(c4ccccc4OC)CC3)c(C)o2)cc1 | -31.1% (inactive) |
| CN(CCO)c1ccc(/C=N/Nc2nncc3ccccc23)cc1 | 57.1% (active) |
| COc1ccc(C2C(C#N)=C(N)Oc3c2c(C)nn3-c2ccccc2)cc1Cn1nc(C)c([N+](=O)[O-])c1C (stereo unspecified) | 85% (active) |
| Cc1ccc(-c2nc(CN3CCCC(C(=O)N4CCOCC4)C3)c(C)o2)cc1 (stereo unspecified) | -23.5% (inactive) |
| Cc1ccc(C(=O)Nc2sc(C)c(C)c2C(=O)c2ccccc2)cc1 | -9.8% (inactive) |
| COc1cc(NC(=O)CN2CCCCC2)c(C)cc1[N+](=O)[O-] | -16.1% (inactive) |
| Cc1ccccc1NS(=O)(=O)c1ccc(OCC(=O)NCc2ccco2)cc1 | -20.7% (inactive) |
| COC(=O)CSC1=C(C#N)C(=O)NC(c2ccccc2)S1 (stereo unspecified) | 38.8% (inactive) |
| O=C(O)c1nc(N2CCCC2)ncc1Cl | 0.1% (inactive) |
| Cc1ccc(C(C)C)c(OCCNC(=O)c2ccccc2O)c1 | -22.6% (inactive) |
| O=C(CCl)Nc1cccc(Oc2ccccc2)c1 | 75.3% (active) |
| CCN(CC)c1ccc(/C=c2\sc3nc4ccccc4n3c2=O)c(O)c1 | 33.8% (inactive) |
| CCc1ccc2oc(C(=O)NCCc3ccc(S(N)(=O)=O)cc3)cc(=O)c2c1 | -0.9% (inactive) |
| CC(C)c1ccc(NC2CCCN(C(=O)c3ccc(N4CCOCC4)cc3)C2)cc1 (stereo unspecified) | -4% (inactive) |
| O=C1CSc2ccc(C(=O)N3CCN(c4ccccn4)CC3)cc2N1 | 0.1% (inactive) |
| Cc1c(C2=CCN(S(=O)(=O)c3ccc(Br)cc3)CC2)c2ccccc2n1C | 0.5% (inactive) |
| Cc1cccc(N2CCN(c3ccc4cc(S(=O)(=O)N5CCCCC5)ccc4n3)CC2)c1C | 25.6% (inactive) |
| CC(Cl)C(=O)N1c2ccccc2CCc2ccccc21 (stereo unspecified) | 19.8% (inactive) |
| CCC(C(=O)NC(C)c1ccccc1)C(=O)NC(C)c1ccccc1 (stereo unspecified) | -9.8% (inactive) |

| SMILES | inhibition |
| --- | --- |
| O=C(c1cc2sccc2n1Cc1ccccc1)N1CCCc2ccccc21 | 34.8% (active) |
| CC(C)[C@H](N)c1nnc(SCc2ccc(Cl)cc2)o1 | -4.6% (inactive) |
| CCOc1ccc(/C=C/c2nc(C#N)c(NCCCN(C)C)o2)cc1 | 2.8% (inactive) |
| CN(CCCC(=O)N1CCCC(C(N)=O)C1)S(=O)(=O)c1ccc(F)cc1 (stereo unspecified) | -19.1% (inactive) |
| CCOC(=O)C1(Cc2ccc(OC)cc2)CCN(C(=O)CCn2cccn2)CC1 | 1.1% (inactive) |
| O=C(/C=C\Nc1ccc2c(c1)OCO2)c1ccccn1 | 70.6% (active) |
| Cc1cc(C)nc(N(C#N)Cc2ccccc2C)n1 | -6.3% (inactive) |
| COc1ccc(OCc2nc(N)nc(Nc3cccc(C)c3C)n2)cc1 | -7% (inactive) |
| Oc1c(Cl)cc(Cl)cc1Sc1cc(Cl)cc(Cl)c1O | -35.5% (inactive) |
| NC(=O)c1ccccc1NC(=O)Cc1cccs1 | -10.4% (inactive) |
| CSc1ccccc1NC(=O)C1=CC(c2cccs2)=NS(=O)(=O)N1C | 3.3% (inactive) |
| Cc1c(/C=N/NC(=O)c2cccnc2)c2ccccc2n1Cc1ccccc1 | 38.8% (active) |
| COP(=O)(OC)C(Nc1ccc([N+](=O)[O-])cc1)c1ccccc1 (stereo unspecified) | -11.2% (inactive) |
| COc1cccc(NC(C)C(=O)N2CC(C)OC(C)C2)c1 (stereo unspecified) | -26.3% (inactive) |
| COc1cccc2c1Oc1ncccc1N(C(=O)CCC(=O)NCc1ccccc1)C2 | -19.2% (inactive) |
| Cc1ccc(S(=O)(=O)Nc2ccccc2N2CCOCC2)cc1 | -11.5% (inactive) |
| Cc1cc(CNC(=O)c2cccc([N+](=O)[O-])c2)c2ccccc2n1 | 47.9% (active) |
| Cc1cc(NC(=O)Nc2cccc(C(F)(F)F)c2)no1 | -7.7% (inactive) |
| O=C(c1ccc(F)cc1)N1CCN(c2ccc([N+](=O)[O-])c(N3CCOCC3)c2)CC1 | -17.8% (inactive) |
| CCC(=O)Nc1nc2ccccc2n1CCN(C)C | -15.3% (inactive) |
| O=S(=O)(C/C(=C/CO)S(=O)(=O)c1ccccc1)c1ccccc1 | 100% (active) |
| O=C(O)c1cccc(CN2C(=O)S/C(=C/c3ccccc3[N+](=O)[O-])C2=O)c1 | 3.9% (inactive) |
| Cn1ncc(N2CCN(C(=O)c3ccc(Cl)cc3)CC2)c(Cl)c1=O | -21.9% (inactive) |
| COc1cc(OC)cc(C(=O)N2CCC3(CC2)NCCc2[nH]cnc23)c1 | -20.2% (inactive) |
